Reference: PubChem BioAssay AID624495 (National Center for Advancing Translational Sciences (NCATS), 2012)
Records with an inconclusive call do not appear. Activity calls are given as the source filed them. The call rests on the fitted dose curve; in most records, active means well fitted inhibition curve with a large enough effect; inconclusive means small, poorly fitted or top-dose-only effect, or another doubt; inactive means flat fitted curve, though single readings scatter.

The compounds below were run against D(2) dopamine receptor (Homo sapiens) (UniProt P14416) (assay: HTS Assay for Allosteric Antagonists of the Human D2 Dopamine Receptor: SAR in D2 Beta Arrestin Assay). Conditions: DiscoveRx PathHunter D2 beta-arrestin recruitment, luminescence.
Chain of D(2) dopamine receptor (Homo sapiens) (P14416 whole entry, looked up): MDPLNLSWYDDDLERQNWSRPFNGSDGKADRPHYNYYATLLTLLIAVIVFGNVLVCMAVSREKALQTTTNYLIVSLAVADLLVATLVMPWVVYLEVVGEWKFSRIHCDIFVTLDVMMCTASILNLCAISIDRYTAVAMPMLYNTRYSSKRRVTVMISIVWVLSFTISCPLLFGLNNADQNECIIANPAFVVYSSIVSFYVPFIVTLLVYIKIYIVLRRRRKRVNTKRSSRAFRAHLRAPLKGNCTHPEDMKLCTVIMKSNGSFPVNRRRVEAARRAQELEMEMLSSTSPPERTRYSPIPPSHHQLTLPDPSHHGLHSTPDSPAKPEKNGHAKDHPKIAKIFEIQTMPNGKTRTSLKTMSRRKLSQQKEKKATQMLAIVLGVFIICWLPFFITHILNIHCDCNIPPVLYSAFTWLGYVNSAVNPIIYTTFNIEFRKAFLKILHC
Source text: There is great interest in identifying small molecule ligands for G-protein coupled receptors (GPCRs) as nearly 50% of all FDA-approved drugs target these important receptor proteins. […] Amongst the dopamine receptors (DARs), the D2 is arguably one of the most validated drug targets in neurology and psychiatry. For instance, all receptor-based antiparkinsonian drugs primarily work via stimulating the D2 DAR, whereas all FDA-approved antipsychotic agents are antagonists of this receptor. The D2 DAR is also therapeutically targeted in other disorders such as restless legs syndrome, tardive dyskinesia, Tourette's syndrome, and hyperprolactinemia. […] This is an orthogonal assay to test the lead compounds against the D2 receptor, using a beta arrestin assay. NIH Molecular Libraries Probe Production Network [MLPCN] NIH Chemical Genomics Center [NCGC] Grant: NS0676421 PI Name: David Sibley, National Institutes of Neurological Disorders and Stroke
DiscoveRx D2 cells were thawed from frozen stock and seeded at 2,100 cells/ 3 uL/well media (DiscoveRx Plating Reagent 2) with MultiDrop Combi dispenser (Thermo Scientific, Logan, UT) onto white tissue culture treated 1536-well Aurora plates (Brooks Automation, Chelmsford, MA) and allowed to attach overnight at 37 deg C, 5% CO2. Next, 23 nL/well of compound solutions in DMSO were added with a pintool transfer (Kalypsis, San Diego, CA). As the positive control, 1 uL/well dopamine (EC100, 57 uM final concentration) diluted in buffer (HBSS + 10 mM HEPES + SMB + 0.1% Tween-20) was dispensed to 1 column of each plate. The rest of the plate was dispensed with buffer only, 1 uL/well as well. The cells were stimulated by compounds or dopamine control for 90 minutes at 37 deg C, 5% CO2, after which 1.5 ul/well of DiscoveRx detection reagent was added with BioRAPTR FRD dispenser. The detection reagent was prepared by mixing of Galacton Star Substrate, Emerald II solution and PathHunter buffer (supplied by the assay kit) together at 1:5:19 proportion accordingly just prior to dispensing. The plates were incubated at ambient temperature for 1 hour and then the luminescent signal was read on ViewLux plate reader (PerkinElmer, Waltham, MA).

Potency, active:
CN1C(=O)c2ccccc2[S@](=O)c2ccc(C(=O)NCc3ccc(Br)cc3)cc21 1020 nM
CN1C(=O)c2ccccc2[S@](=O)c2ccc(C(=O)NCCN3CCCC3)cc21 363 nM
CN1C(=O)c2ccccc2[S@](=O)c2ccc(C(=O)NCc3ccc(Cl)cc3)cc21 2890 nM
CN1C(=O)c2ccccc2[S@](=O)c2ccc(C(=O)NCCc3cccs3)cc21 725 nM
CCN1C(=O)c2ccccc2S(=O)c2ccc(C(=O)NCc3ccc(OC)cc3)cc21 (configuration not stated) 2890 nM
CCN1C(=O)c2ccccc2[S@](=O)c2ccc(C(=O)NCc3ccc(C#N)cc3)cc21 257 nM
CN1C(=O)c2ccccc2S(=O)c2ccc(C(=O)NCCc3cccs3)cc21 (configuration not stated) 913 nM
CCN1C(=O)c2ccccc2[S@](=O)c2ccc(C(=O)NCc3ccc(OC)cc3)cc21 1150 nM
CCN1C(=O)c2ccccc2[S@](=O)c2ccc(C(=O)N[C@H](C)c3ccc4ccccc4c3)cc21 2890 nM
CN1C(=O)c2ccccc2[S@](=O)c2ccc(C(=O)NCc3cccnc3)cc21 2890 nM
CCN1C(=O)c2ccccc2[S@](=O)c2ccc(C(=O)NCc3ccc(F)cc3)cc21 576 nM
CCN1C(=O)c2ccccc2[S@](=O)c2ccc(C(=O)N[C@H](C)c3ccc(Br)cc3)cc21 1290 nM
